# Experimental data published in PubChem BioAssay (NCI).
# Compounds without any hit were thinned out: in the full panel of roughly 83,000, 20% have a hit.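 For each line, cells grew in 96-well plates with the test compound present at a single concentration for 48 hours.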 A number with no mark means an inactive call. Active and inactive are the calls of the source. How the source made its calls: active means growth percent below 10; inactive means the rest.
# How the values were obtained:
# Assay in all cases: NCI-60 one-dose screen, 48 h (100 = growth as untreated, 0 = no growth, -100 = all killed)
# Conditions in all cases: 10 µM unless noted
# NCI-H23 lung = system: NCI-H23 lung
# NCI-H226 lung = system: NCI-H226 lung
# NCI-H322M lung = system: NCI-H322M lung
# NCI-H460 lung = system: NCI-H460 lung
# NCI-H522 lung = system: NCI-H522 lung
# A549/ATCC NSCLC = system: A549/ATCC NSCLC
# 786-0 renal = system: 786-0 renal
# COLO 205 colon = system: COLO 205 colon
# DU-145 prostate = system: DU-145 prostate
# K-562 leukemia = system: K-562 leukemia
# MALME-3M melanoma = system: MALME-3M melanoma
# MDA-MB-231 breast = system: MDA-MB-231 breast
# RXF 393 renal = system: RXF 393 renal
# SF-268 CNS = system: SF-268 CNS
# SF-295 CNS = system: SF-295 CNS
# SF-539 CNS = system: SF-539 CNS
# M14 melanoma = system: M14 melanoma
# UACC-257 melanoma = system: UACC-257 melanoma
# HCT-15 colon = system: HCT-15 colon
# HOP-62 NSCLC = system: HOP-62 NSCLC
Structure (SMILES),growth (NCI-H23 lung),growth (NCI-H226 lung) [%],growth (NCI-H322M lung),growth (NCI-H460 lung),growth (NCI-H522 lung),growth (A549/ATCC NSCLC),growth (786-0 renal),growth (COLO 205 colon),growth (DU-145 prostate),growth (K-562 leukemia),growth (MALME-3M melanoma),growth (MDA-MB-231 breast),growth (RXF 393 renal),growth (SF-268 CNS),growth (SF-295 CNS),growth (SF-539 CNS),growth (M14 melanoma),growth (UACC-257 melanoma),growth (HCT-15 colon),growth (HOP-62 NSCLC)
COc1ccc(Nc2ccnc(NCCCNc3ccnc4cc(Cl)ccc34)n2)cc1,58.1%,69.6,3.32% (active),-56.5% (active),-55% (active),-14.5% (active),-97.7% (active),-65% (active),22.4%,-19.2% (active),-81.5% (active),-73.4% (active),-90% (active),-28.6% (active),-82.2% (active),-100% (active),-91.9% (active),–,–,–
Fc1ccc([C@@H]2CCNC[C@H]2COc2ccc3c(c2)OCO3)cc1,82.5%,83.2,73.2%,73.5%,64.6%,83%,68.2%,-77.5% (active),92.1%,51.7%,78.4%,11.5%,71.7%,92.3%,74.2%,89.5%,49.7%,76.8%,85.8%,–
COc1cc(/C=C/C(=O)Nc2cccnc2Nc2cc(OC)c(OC)c(OC)c2)cc(OC)c1OC,93%,–,115%,95.4%,87.6%,85.4%,86.3%,113%,105%,–,107%,90.7%,108%,105%,92.8%,98.1%,100%,93.4%,–,106%
CC1(C)OC(=O)C(=Cc2ccccc2Br)C(=O)O1,101%,–,101%,102%,88.8%,103%,103%,109%,116%,87.4%,–,109%,–,104%,99.7%,91.9%,88%,95.3%,–,106%
O=C1/C(=C/c2ccc([N+](=O)[O-])s2)Oc2ccc(Br)cc21,-48.3% (active),–,-29.7% (active),-51.9% (active),-77.7% (active),-39.6% (active),-13.4% (active),-80% (active),-72.1% (active),-5.87% (active),-59.7% (active),-64% (active),-59.9% (active),-52.1% (active),-31.3% (active),-73.7% (active),-54.1% (active),-39.2% (active),-3.34% (active),-49.8% (active)
c1coc([C@@H]2C[C@@H]3Cc4ccc5ccccc5c4N2O3)c1,94.3%,–,106%,117%,86.8%,94.9%,103%,130%,120%,102%,97.7%,108%,94.2%,111%,101%,99.6%,108%,99.2%,99.5%,88.6%
COc1cc2c(c(OC)c1OC)CCc1cnoc1-2,104%,–,107%,106%,102%,103%,155%,134%,116%,99.8%,100%,107%,121%,109%,108%,100%,122%,103%,102%,156%
CC12CCCCC1C(C(N)=O)C(=O)O2 (stereo not given),101%,–,104%,110%,108%,106%,101%,112%,–,102%,120%,101%,–,–,109%,112%,104%,107%,106%,109%
O=C1C2C3C=CC(O3)C2C(=O)N1Nc1ccccc1 (stereo not given),106%,–,124%,112%,117%,103%,107%,124%,112%,103%,120%,99.8%,119%,102%,107%,–,104%,104%,104%,117%
COc1ccc(-c2cn(-c3ccccc3)c(-c3ccccc3)n2)cc1OC,75.7%,–,88.4%,70.5%,75.4%,85.8%,83.7%,–,-22.9% (active),14.8%,111%,73.8%,102%,47.9%,94.7%,79.6%,87%,105%,17.1%,102%
CCCCCCOc1ccc(/C=N/NC(N)=S)cc1,54.3%,–,122%,92.6%,-64% (active),88.3%,9.39% (active),50.2%,71.9%,17.8%,17.9%,29.5%,22.6%,47.2%,–,16.5%,44.6%,48.2%,33.9%,100%
C=C(C)[C@H]1CC/C(C)=C/CC[C@]2(C)O[C@H]2CC/C(C=O)=C\C1O (stereo not given in full),112%,–,111%,104%,113%,108%,115%,–,106%,124%,–,92.4%,111%,106%,–,106%,115%,154%,118%,–
O=C(Nc1ncc([N+](=O)[O-])s1)c1cccc([N+](=O)[O-])c1,9.05% (active),–,35.9%,43.4%,8.27% (active),81.8%,18%,77%,84.6%,23.3%,40.3%,62.3%,25.1%,64.2%,23.3%,28.4%,44%,58.6%,47.8%,25.3%
CC(NC(=O)C(C)Oc1ccc(Cl)cc1Cl)C(=O)O (stereo not given),91.9%,–,122%,101%,83.6%,116%,97.6%,–,108%,135%,98.6%,96.8%,120%,102%,97.8%,102%,92.2%,94.6%,98.3%,94.5%
Cc1cc2c(C#N)n3c(c2cc1C)C(=O)C(c1ccccc1)Oc1ccccc1-3 (stereo not given),21%,–,81.8%,42.1%,-35.7% (active),4.49% (active),41.7%,56.6%,64.4%,12.7%,–,58.9%,–,35.1%,14.8%,74%,36.8%,44.7%,16.4%,35.7%
CCC(CC)NCCCCCNc1cc(OC)cc2cccnc12,94.7%,–,120%,105%,97.7%,96.1%,95%,82.7%,102%,85.1%,119%,83.9%,88.1%,85.3%,113%,92%,–,101%,92.6%,–
C[N+]1(CCc2ccccc2)CCC(CCC2CC[N+](C)(CCc3ccccc3)CC2)CC1 (stereo not given),87.4%,–,120%,103%,98.8%,–,110%,104%,117%,129%,118%,101%,105%,102%,97.1%,106%,103%,110%,104%,66.9%
